# Test results taken from paper PMC5540273 (PLoS ONE, 2017).
# How the values were obtained:
# Conditions in all cases: concentration: 1 μM, replicates: in singlicate; n = 1
# DCAMKL2 = test system: T1, DCAMKL2
# T1 construct: gene DCLK2
# DCAMKL3 = test system: T2, DCAMKL3
# T2 construct: gene DCLK3
# DDR1 = test system: DDR1
# DDR2 = test system: DDR2
# DLK = test system: T3, DLK
# T3 construct: gene MAP3K12
# DMPK2 = test system: T4, DMPK2
# T4 construct: gene CDC42BPG
# DMPK = test system: DMPK
# DRAK1 = test system: T5, DRAK1
# T5 construct: gene STK17A
# DRAK2 = test system: T6, DRAK2
# T6 construct: gene STK17B
# DYRK1A = test system: DYRK1A
# DYRK1B = test system: DYRK1B
# DYRK2 = test system: DYRK2
# EGFR = test system: EGFR
# EIF2AK1 = test system: EIF2AK1
# EPHA1 = test system: EPHA1
# EPHA2 = test system: EPHA2
# EPHA3 = test system: EPHA3
# EPHA4 = test system: EPHA4
# EPHA5 = test system: EPHA5
# EPHA6 = test system: EPHA6
# 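Further: KINOMEscan kinase panel screen.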
SMILES,%Inh (DCAMKL2),%Inh (DCAMKL3),%Inh (DDR1),%Inh (DDR2),%Inh (DLK),%Inh (DMPK2),%Inh (DMPK),%Inh (DRAK1),%Inh (DRAK2),%Inh (DYRK1A),%Inh (DYRK1B),%Inh (DYRK2),%Inh (EGFR),%Inh (EIF2AK1),%Inh (EPHA1),%Inh (EPHA2),%Inh (EPHA3),%Inh (EPHA4),%Inh (EPHA5),%Inh (EPHA6)
COC(=O)Nc1nc2ccc(Oc3ccc(NC(=O)Nc4cc(C(F)(F)F)ccc4F)cc3)cc2[nH]1.Cl [GW654607],0%,36%,100%,94.2%,13%,9%,0%,0%,1%,13%,42%,13%,29%,26%,90.9%,98%,39%,96.8%,66%,97.7%
Cl.N#CCc1ccc(Nc2nccc(Nc3ccc(Oc4ccccc4)cc3)n2)cc1 [GW639905],0%,1%,32%,5%,35%,0%,0%,22%,0%,19%,0%,8%,33%,5%,1%,9%,0%,0%,0%,0%
Cc1cc(-c2c(-c3ccc(F)cc3)ncn2CCCN2CCOCC2)nc(N)n1 [SB-222517],2%,0%,0%,21%,0%,0%,16%,13%,15%,0%,20%,34%,0%,0%,0%,0%,0%,20%,9%,30%
O=C(Nc1n[nH]c2nc(-c3ccccc3)ccc12)C1CC1 [SB-708999],6%,0%,3%,32%,0%,50%,0%,0%,0%,15%,0%,12%,1%,0%,15%,15%,0%,0%,2%,0%
NCCC(NC(=O)c1cc(Br)c(-c2ccnc3[nH]ccc23)s1)c1ccccc1.O=C(O)C(F)(F)F.O=C(O)C(F)(F)F (stereo not shown) [GSK1307810],0%,0%,0%,26%,33%,99.8%,64%,74%,0%,44%,70%,57%,19%,0%,10%,1%,35%,0%,0%,0%
CN1CCN(Cc2ccc(NC(=O)Nc3ccc(N(C)c4ccnc(Nc5ccc(CS(C)(=O)=O)cc5)n4)cc3)cc2)CC1.Cl [GW827654],18%,30%,99.4%,100%,64%,57%,0%,10%,21%,0%,3%,32%,0%,0%,33%,29%,49%,0%,5%,2%
c1ccc(Oc2ccc(Nc3ccnc4cc(-c5ccc(CN6CCCCC6)o5)ccc34)cc2)nc1 [GW567143],8%,25%,30%,35%,79%,0%,0%,0%,0%,26%,0%,10%,55%,0%,78%,0%,6%,3%,0%,0%
Cc1ccc(Nc2ccnc(Nc3ccc(C)c(F)c3)n2)cc1O.Cl [GW582868],0%,0%,10%,12%,40%,0%,0%,0%,0%,20%,0%,0%,38%,3%,48%,19%,0%,2%,0%,6%
CC(C)c1nc(-c2cccc(NS(=O)(=O)c3c(F)cccc3F)c2)c(-c2ccnc(Nc3ccc(N4CCOCC4)nc3)n2)s1.Cl [GSK1723980],13%,10%,94.9%,42%,74%,11%,0%,0%,0%,39%,0%,18%,99.1%,66%,97.7%,0%,18%,27%,0%,77%
Cl.O=C(Nc1ccc(Oc2ccc3[nH]c(NC(=O)c4ccco4)nc3c2)cc1)Nc1cc(C(F)(F)F)ccc1F [GW683134],7%,0%,100%,95.7%,22%,0%,0%,0%,0%,13%,6%,0%,44%,4%,91.8%,95.2%,20%,93.6%,48%,96.4%
O=C(Nc1n[nH]c2nc(-c3ccccc3O)ccc12)C1CC1 [SB-711880],0%,0%,1%,0%,32%,0%,0%,3%,0%,9%,56%,14%,27%,0%,0%,4%,30%,0%,5%,0%
COc1cccc(NC(=O)NCCNc2ccnc(Nc3ccc(F)cc3)n2)c1 [GSK1379879],0%,0%,7%,1%,21%,0%,0%,0%,31%,10%,25%,0%,43%,0%,52%,27%,0%,0%,0%,0%
N#Cc1cnc2cc(-c3cnc(CNCCN4CCOCC4)s3)ccc2c1Nc1ccc(Oc2ccccc2)cc1 [GW664114],0%,0%,21%,11%,91.2%,0%,0%,2%,0%,38%,5%,14%,98.1%,0%,8%,0%,10%,11%,0%,19%
COc1ccc(C2=C(Nc3cccc(O)c3)C(=O)NC2=O)cc1 [SB-390766],0%,1%,1%,17%,19%,0%,0%,3%,0%,70%,100%,30%,32%,5%,11%,0%,0%,0%,0%,0%
Cn1cc(-c2ccc3c(c2)CCN3C(=O)Cc2cc(F)cc(C(F)(F)F)c2)c2c(N)ncnc21 [GSK2635225],0%,0%,100%,85%,23%,0%,0%,0%,0%,4%,0%,4%,23%,22%,21%,11%,26%,0%,0%,17%
O=C1NC(=O)C(c2ccccc2Cl)=C1Nc1cccc(Cl)c1 [SB-342409],10%,14%,9%,0%,0%,75%,1%,1%,0%,61%,0%,23%,0%,27%,8%,7%,0%,25%,0%,17%
O=C(O)C(F)(F)F.O=c1[nH]ccc2nc(N[C@@H]3CCNC3)nc(Nc3cc(Cl)cc(Cl)c3)c12 [GSK2188764],52%,82%,0%,18%,43%,41%,98.3%,99.7%,79%,3%,21%,36%,25%,18%,6%,0%,72%,0%,0%,0%
COc1cccc(CC(=O)N2CCc3cc(-c4cn(C)c5ncnc(N)c45)ccc32)c1 [GSK2608899],0%,14%,97%,27%,36%,53%,25%,4%,0%,6%,22%,22%,23%,87%,0%,0%,19%,4%,5%,10%
Fc1cc(Cl)ccc1Nc1ccnc2cc(-c3ccc(CN4CCSCC4)o3)ccc12 [GW560106],0%,42%,96.1%,69%,46%,0%,8%,23%,0%,0%,0%,13%,71%,0%,91.1%,31%,19%,10%,0%,52%
CCn1cnc2c(NCc3ccccc3)ncnc21 [SKF-96418],0%,0%,0%,38%,0%,1%,0%,0%,0%,0%,37%,15%,0%,0%,0%,0%,0%,7%,0%,0%
